# Screens (PubChem)
# Hits are enriched below; roughly 2.2% of the tested compounds scored in any of these assays.
# Cardio protect: modulators protecting cardiomyocytes from myocardial damage. H9c2 cardiomyocytes, H2O2 injury protection, ATPLite, 2 h. protection from H2O2 cell death, % at 20 µM. 0.63% of 360,000 active;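 active = compounds giving at least 50% protection of heart cells from peroxide-induced death in the single-dose screen, raw or plate-pattern-corrected value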;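 note: 0% = DMSO wells with peroxide and 100% = DMSO wells without peroxide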
# hiPSC survival: enhancers of human iPSC single-cell survival | hiPSC single-cell survival, ATPlite luminescence; 100% = ROCK inhibitor wells, 0% = DMSO | survival enhancement, % at 20 µM | 0.044% of 360,000 active; in the data active = survival enhancement above about 18%;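 note: cells exposed to compounds for 16 hours before the ATP read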
# MIN6 prolif-1: MIN6 beta-cell proliferation induction. 0.29% of 330,000 active. MIN6 cells proliferation, ATPlite luminescence, 48 h; cells starved in 0.2% serum; 100% = growth in 10% serum. proliferation, % at 10 µM;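 active = compounds whose signal lies at least 3.5 SD above the mean of all wells on their plate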;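 note: 0% = DMSO-treated cells in low-serum medium and 100% = 10% serum control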
# Myeloid diff MLP: compounds promoting myeloid differentiation | ER-HoxA9 myeloid progenitors, lysozyme-GFP differentiation, flow cytometry | calls only at 10 µM | 1% of 360,000 active | AID 624256;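 active = normalized GFP-positive differentiation at or above the plate's own cutoff, the solvent-only control mean plus 3 SD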;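 note: cells exposed to compound for four days before flow analysis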
# ABCB6 inh 2: blocks the human ABCB6 transporter; Q9NP58; K562-ABCB6 porphyrin accumulation, flow cytometry, 1 h; hits give low values; fluorescence ratio to DMSO, % at 10 µM; 0.19% of 360,000 active; AID 602162;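 active = fluorescence ratio to DMSO below 75%, the collection mean minus 3 SD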;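 note: signal is porphyrin accumulated inside mitochondria; 100% equals median channel fluorescence of DMSO control wells; lower ratio means ABCB6 inhibition with less porphyrin fluorescence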
# MIN6 prolif-2: MIN6 beta-cell replication induction, confirmed. shares compounds with MIN6 prolif-1. MIN6 beta-cell proliferation, ATPlite luminescence, 48 h; cells kept in 0.2% serum; scaled between 0.2% and 10% serum. proliferation increase, % at 50 µM. 920 tested, under 10 active. AID 463095;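 active = proliferation increase above 40% at any of the four tested concentrations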
# The depositor's hits bear a star; i = inactive; · = not tested or not shown.
SMILES,Cardio protect,hiPSC survival,MIN6 prolif-1,Myeloid diff MLP,ABCB6 inh 2,MIN6 prolif-2
CC(=O)N1CCN(CC(O)Cn2c3ccccc3c3ccccc32)CC1 (configuration not stated),5,1,6.6*,i,98,-6
O=S1(=O)N=C(N(CCO)/N=C/c2ccc(Cl)cc2)c2ccccc21,-3,0,-1,i,109,·
CCOC(=O)C1=C(COC(=O)/C=C/c2ccccc2F)NC(=O)NC1C (configuration not stated),23,0,12*,i,96,-2
COc1ccc(C2=Nn3c(nnc3-c3ccncc3)SC2)cc1OC,35,-2,8.6*,i,101,6
COc1ccc(OC)c(N2C(N)=NC(N)=NC23CCCC3)c1,3,1,5.7*,i,98,0
CCOC(=O)/C=C1\CC(C(=O)OCC)Oc2ccccc21 (configuration not stated),10,3,·,i,98,·
O=C(Nc1ccc(-c2ccco2)cc1)C1CCCN(Cc2ccc(CO)o2)C1 (configuration not stated),1,0,11*,i,98,-6
COc1ccccc1CC(=O)Nc1cc(C)ccn1,-2,0,-2,i,101,·
Oc1sc(C=Nc2ccccc2)c2ccccc12,32,-2,-3,i,102,·
COc1cc(C)cc2oc(=O)c(CC(=O)N3CCN(C(=O)C4COc5ccccc5O4)CC3)c(C)c12 (configuration not stated),47*,0,4,i,100,·
CC(=O)c1cccc(NC(=O)CSc2nc(C3CC3)nc3ccccc23)c1,-2,0,0.0*,i,96,-4
COCCCN1C(=O)c2ccccc2C1C(=O)NC1CCCCCC1 (configuration not stated),9,-2,-3,i,103,·
O=C(CCCn1c(SCC(=O)c2ccc(O)c(O)c2)nc2ccccc2c1=O)NCC1CCCO1 (configuration not stated),53*,0,1,i,98,·
CC(=O)Nc1cc(C(=O)N(C)Cc2ccccc2)ccc1S(=O)(=O)c1ccc(C)cc1,-5,0,13*,i,101,-3
COc1cccc(NC(=O)CN(C)C(=O)c2cn(-c3ccccc3)nc2-c2cccnc2)c1,26,6,9.5*,i,91,-4
CC(C)Cn1c(N)c(/C=N/NC(=O)c2ccc(Cl)cc2)c(=O)n(C)c1=O,2,2,6.5*,i,95,-1
COC(=O)c1cc(NC(=O)CN2CCOCC2)cc(C(=O)OC)c1,-4,1,-2,i,86,·
COCCNC(=S)N1CCN(C(c2ccccc2)c2ccccc2)CC1,-2,0,0,i,95,·
COc1ccccc1CNC(=O)CSc1ccc(-c2cccs2)nn1,0,2,7.8*,i,98,-2
CN=C1SC(CC(=O)Nc2ccccc2F)C(=O)N1C (configuration not stated),0,3,-3,i,98,·
CCNC(=O)C1(C)CCN(C(=O)c2ccc(C(F)(F)F)cc2)C1 (configuration not stated),0,-1,·,i,113,·
COc1ccc(C(=O)Nc2c(N)nc[nH]c2=O)cc1,4,1,-1,i,103,·
CCn1cc(CN(C)S(=O)(=O)c2cccc([N+](=O)[O-])c2)cn1,6,0,7.2*,i,98,-1
Cc1ccc(Nc2nc3ccccc3c(=O)s2)cc1C,5,-1,-2,i,99,·
CCC(C)(C)C(=O)Nc1cc([N+](=O)[O-])ccc1F,-2,2,0,i,79,·
SMILES,Cardio protect,hiPSC survival,MIN6 prolif-1,Myeloid diff MLP,ABCB6 inh 2,MIN6 prolif-2
COc1cc(CCC(=O)OCC(=O)NCc2ccc(Cl)cc2)cc(OC)c1OC,7,0,-1,i,101,·
COc1ccccc1N(CC(=O)NCCSc1ccccn1)S(=O)(=O)c1ccccc1,9,0,19*,i,94,-2
COc1cc(NC(=O)CN(c2ccc(C)cc2)S(=O)(=O)c2c(C)nn(C)c2C)cc(OC)c1,10,1,10*,i,98,-6
COc1cc2nc(Cl)nc(N3CCCCC3)c2cc1OC,1,-2,7.6*,i,98,-3
COc1ccc(OC(=O)COc2cc(C)ccc2C)cc1,-4,0,6.1*,i,94,-1
CCN(CC)C(=O)COC(=O)c1ccc(C)c(NC(=O)c2ccco2)c1,1,1,-1,i,94,·
Cc1cccc(NC(=S)N(CCc2nc3cc(C)c(C)cc3[nH]2)Cc2cccnc2)c1,-3,2,4.8*,i,87,-1
O=C(CNC(=O)c1ccccc1Cl)Nc1ccc(F)cc1,1,2,7.0*,i,106,-1
O=C(CCN1C(=O)COc2ccccc21)NCCN1CCN(c2ccccc2F)CC1,-4,2,6.7*,i,101,-2
N#C/C(=C/c1ccc(N2CCCCCC2)o1)c1cccc(F)c1,-12,-4,-6,i,127,·
CCOc1ccccc1C(=O)NCC(=O)Nc1ncccc1C,4,2,12*,i,101,-1
CC(C)CCNC(=O)COC(=O)/C=C/c1ccc2ccccc2n1,-3,2,7.2*,i,102,-2
Cc1cn(C2CC(O)C(O)C(CO)O2)c(=O)[nH]c1=O (configuration not stated),2,0,·,i,94,·
Cc1ccc(OCCNC(=O)CNC(=O)c2ccc3c(c2)OCO3)cc1,0,0,11*,i,98,-4
C=CCN1CCc2cc(O)c(O)cc2C(c2ccccc2)C1 (configuration not stated),38,-1,-8,i,103,·
COc1ccc(CNC/C=C/c2ccccc2)cc1,-1,0,7.6*,i,97,-6
CS(=O)(=O)N1CCC(C(=O)Nc2ccc(F)cc2F)CC1,2,-2,5.7*,i,91,1
COC(=O)c1ccccc1NC(=O)CNC(=O)c1ccc(OC)cc1,2,0,-6,i,106,·
C=Cn1cc[n+](CC(=O)c2ccc(C)cc2)c1,1,-2,1,i,105,·
CC(=O)Nc1nc(Cn2nnc(-c3ccc4c(c3)OCO4)n2)nc(N(C)C)n1,3,0,8.8*,i,100,2
COCCNC(=S)NN(c1ccccc1)c1ccccc1,13,0,9.0*,i,94,-4
CCNC(=O)C1(C)CCCN(C(=O)CCc2cccs2)C1 (configuration not stated),-9,2,·,i,106,·
